Laboratory results from PubChem BioAssay (NCATS).
Where “and” joins values, the source holds several entries; their conditions need not be identical. Identical values can stand only once. Records with an inconclusive call do not appear. Entries that show only a call come without a potency. Some compounds were tested as several samples or in several runs, with calls that do not always agree. Calls of active or inactive are those of the source. Unless noted, the call rests on the fitted dose curve; in most records, active means well fitted curve in the direction sought with a large enough effect; inconclusive means small, poorly fitted or top-dose-only effect, or another doubt; inactive means no such curve, though single readings can be large; an effect the other way counts as inactive or inconclusive.

Experiments:
[1] = target: Alpha-galactosidase (Coffea arabica) (UniProt Q42656); test: Counterscreen for Glucocerebrosidase Inhibitors: qHTS Assay for Coffee Bean alpha-Galactosidase at pH 4.5 (AID 957); further: series mostly up to about 77 µM
Sequence of Alpha-galactosidase (Coffea arabica) (Q42656 whole entry, looked up): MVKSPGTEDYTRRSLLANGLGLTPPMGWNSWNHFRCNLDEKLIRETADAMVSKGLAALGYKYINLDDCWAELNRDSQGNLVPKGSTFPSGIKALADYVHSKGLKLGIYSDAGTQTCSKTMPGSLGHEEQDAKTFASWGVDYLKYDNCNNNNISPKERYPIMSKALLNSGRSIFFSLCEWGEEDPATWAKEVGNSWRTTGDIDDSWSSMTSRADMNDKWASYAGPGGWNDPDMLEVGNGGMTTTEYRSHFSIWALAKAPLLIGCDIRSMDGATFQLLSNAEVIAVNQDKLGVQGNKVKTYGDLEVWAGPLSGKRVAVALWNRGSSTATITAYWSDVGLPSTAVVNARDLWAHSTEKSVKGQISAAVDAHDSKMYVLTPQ
Method in brief: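 Fluorogenic read-out: 4-methylumbelliferone at Ex 365/Em 440 nm after NaOH/glycine stop (pH 10). Enzyme 2 nM, 4-MU-alpha-galactoside 80 uM, citrate buffer pH 4.5, 20 min RT; normalized to no-enzyme and enzyme controls.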

[2] = target: Alpha-galactosidase (Coffea arabica) (UniProt Q42656); test: Counterscreen for Glucocerebrosidase Inhibitors: qHTS Assay for Coffee Bean alpha-Galactosidase at pH 5.9 (AID 998)
Method in brief: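 In 50 mM citric acid pH 5.9 with 0.005% Tween-20, coffee bean enzyme hydrolyses 80 uM 4-MU alpha-D-galactopyranoside over 20 min at RT. Activity is normalized to controls; AC50 comes from Hill-modelled concentration-response data.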

[3] = Inducers of the Endoplasmic Reticulum Stress Response (ERSR) in human glioma: Validation (AID 504836)
Method in brief: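 Stably transfected U87-MG human glioma cells carrying a GRP78-based luminescent sensor were seeded at 1000 cells/well, pin-dosed with compounds and incubated 16 h. Luciferase reagent was then added, and end-point luminescence was read after 10 min at room temperature.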

[4] = qHTS for Inhibitors of the Functional Ribonucleoprotein Complex (vRNP) of Lassa (LASV) Arenavirus: LASV Primary Screen - GLuc reporter signal (AID 1347082; calls by dose curve; tested in HEK293 reporter line; further: series mostly up to about 57 µM; nearly all actives have a fitted effect of over 60% in size)
[5] = qHTS for Inhibitors of the Functional Ribonucleoprotein Complex (vRNP) of Lassa (LASV) Arenavirus: Viability assay - alamar blue signal for LASV Primary Screen (AID 1347083; calls by dose curve; tested in HEK293 reporter line; further: series mostly up to about 57 µM; nearly all actives have a fitted effect of over 80% in size)
[6] = qHTS for Inhibitors of the Functional Ribonucleoprotein Complex (vRNP) of Lymphocytic Choriomeningitis Arenaviruses (LCMV): Viability assay - alamar blue signal for LCMV Primary Screen (AID 1347085; calls by dose curve; tested in HEK293 reporter line; further: series mostly up to about 57 µM; nearly all actives have a fitted effect of over 80% in size)
[7] = target: Nucleoprotein (Lymphocytic choriomeningitis virus (strain Armstrong)) (UniProt P09992); test: qHTS for Inhibitors of the Functional Ribonucleoprotein Complex (vRNP) of Lymphocytic Choriomeningitis Arenaviruses (LCMV): LCMV Primary Screen - GLuc reporter signal (AID 1347086; calls by dose curve; further: series mostly up to about 57 µM; nearly all actives have a fitted effect of over 70% in size)
Sequence of Nucleoprotein (Lymphocytic choriomeningitis virus (strain Armstrong)) (P09992 whole entry, looked up): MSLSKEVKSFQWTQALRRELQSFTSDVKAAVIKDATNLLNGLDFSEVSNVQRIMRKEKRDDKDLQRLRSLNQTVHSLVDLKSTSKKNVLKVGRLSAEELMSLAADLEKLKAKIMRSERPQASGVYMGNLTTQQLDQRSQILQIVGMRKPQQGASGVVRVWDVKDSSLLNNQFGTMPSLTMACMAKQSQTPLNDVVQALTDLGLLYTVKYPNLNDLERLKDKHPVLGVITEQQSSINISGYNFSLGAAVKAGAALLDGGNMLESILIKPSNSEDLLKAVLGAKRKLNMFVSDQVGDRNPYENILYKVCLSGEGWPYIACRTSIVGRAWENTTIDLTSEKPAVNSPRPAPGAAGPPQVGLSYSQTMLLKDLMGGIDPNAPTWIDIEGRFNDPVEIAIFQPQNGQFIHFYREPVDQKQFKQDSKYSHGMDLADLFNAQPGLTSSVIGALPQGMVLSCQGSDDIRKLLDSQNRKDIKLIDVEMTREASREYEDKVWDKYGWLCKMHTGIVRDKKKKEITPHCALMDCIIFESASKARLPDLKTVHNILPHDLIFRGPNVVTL

[8] = target: Bile acid receptor (Homo sapiens) (UniProt Q96RI1); test: qHTS assay for small molecule agonists of farnesoid X receptor signaling (AID 588527; calls by dose curve; further: series mostly up to about 77 µM); settings: HEK293T FXR-UAS-bla, beta-lactamase ratio, 16 h; activation: stronger effect = higher value
Sequence of Bile acid receptor (Homo sapiens) (Q96RI1 whole entry, looked up): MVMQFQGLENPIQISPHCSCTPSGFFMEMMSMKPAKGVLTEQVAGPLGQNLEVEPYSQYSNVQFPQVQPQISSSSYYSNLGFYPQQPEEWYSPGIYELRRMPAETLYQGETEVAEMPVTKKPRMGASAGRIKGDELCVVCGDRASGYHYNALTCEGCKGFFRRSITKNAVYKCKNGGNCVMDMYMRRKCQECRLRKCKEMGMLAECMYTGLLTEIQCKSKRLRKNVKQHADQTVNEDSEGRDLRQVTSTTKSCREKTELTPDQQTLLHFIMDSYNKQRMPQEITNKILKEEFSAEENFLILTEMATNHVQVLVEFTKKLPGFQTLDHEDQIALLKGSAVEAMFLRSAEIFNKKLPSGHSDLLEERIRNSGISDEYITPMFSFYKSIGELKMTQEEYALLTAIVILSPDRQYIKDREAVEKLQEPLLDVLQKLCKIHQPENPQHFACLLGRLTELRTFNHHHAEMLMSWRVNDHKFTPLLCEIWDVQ
Method in brief: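 Agonist-mode beta-lactamase reporter in GeneBLAzer FXR-UAS-bla HEK293T cells, titration up to 92 uM, 16 h exposure at 37 C, CCF4 fluorescence. Response scaled to DMSO (0%) and 100 uM chenodeoxycholic acid (100%), then Hill-fitted for EC50 and efficacy.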

[9] = target: Peroxisome proliferator-activated receptor delta (Homo sapiens) (UniProt Q03181); test: qHTS assay for small molecule agonists of peroxisome proliferator-activated receptor delta signaling (AID 588534; calls by dose curve)
Sequence of Peroxisome proliferator-activated receptor delta (Homo sapiens) (Q03181 whole entry, looked up): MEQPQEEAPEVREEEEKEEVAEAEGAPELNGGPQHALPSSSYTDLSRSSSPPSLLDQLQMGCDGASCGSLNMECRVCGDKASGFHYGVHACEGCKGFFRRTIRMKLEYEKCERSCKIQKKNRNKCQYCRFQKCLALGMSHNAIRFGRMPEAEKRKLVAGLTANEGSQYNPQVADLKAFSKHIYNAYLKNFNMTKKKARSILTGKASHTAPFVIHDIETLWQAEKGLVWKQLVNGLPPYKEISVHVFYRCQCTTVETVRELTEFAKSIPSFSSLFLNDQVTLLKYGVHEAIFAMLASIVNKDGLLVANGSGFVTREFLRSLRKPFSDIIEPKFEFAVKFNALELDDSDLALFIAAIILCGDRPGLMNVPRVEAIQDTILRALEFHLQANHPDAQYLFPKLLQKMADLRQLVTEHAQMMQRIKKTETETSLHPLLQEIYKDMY
Method in brief: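 Titration series tested in agonist mode on beta-lactamase reporter cells; 18 hrs at 37 C after a 5 hr pre-incubation. Readout: CCF4 fluorescence, 2 hrs RT. Hill equation gives EC50 and maximal response.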

[10] = target: Cytochrome P450 3A4 (Homo sapiens) (UniProt P08684); test: qHTS Assay for Inhibitors and Substrates of Cytochrome P450 3A4 (AID 884); further: nearly all actives have a fitted effect of over 50% in size; further: potency means the concentration at half of the fitted maximal effect
Sequence of Cytochrome P450 3A4 (Homo sapiens) (P08684 whole entry, looked up): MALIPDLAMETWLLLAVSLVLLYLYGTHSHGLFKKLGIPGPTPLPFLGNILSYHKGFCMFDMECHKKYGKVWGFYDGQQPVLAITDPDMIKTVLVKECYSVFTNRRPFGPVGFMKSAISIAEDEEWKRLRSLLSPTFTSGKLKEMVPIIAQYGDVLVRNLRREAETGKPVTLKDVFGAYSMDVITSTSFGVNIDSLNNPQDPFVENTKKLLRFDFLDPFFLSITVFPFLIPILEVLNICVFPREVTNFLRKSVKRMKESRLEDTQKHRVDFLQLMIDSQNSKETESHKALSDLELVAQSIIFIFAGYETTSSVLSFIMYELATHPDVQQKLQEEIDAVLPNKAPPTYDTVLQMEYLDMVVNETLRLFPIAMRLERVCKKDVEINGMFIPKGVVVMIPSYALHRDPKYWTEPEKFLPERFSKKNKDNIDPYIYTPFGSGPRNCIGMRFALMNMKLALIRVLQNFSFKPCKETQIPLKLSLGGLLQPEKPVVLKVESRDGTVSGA
Method in brief: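 Luminescent readout of luciferin produced by CYP3A4 (20 nM) dealkylation of Luciferin-PPXE, 25 uM (its KM). NADPH-driven reaction ran 60 min at RT after 10 min compound preincubation; data scaled to 57 uM ketoconazole as 100% inhibition.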

[11] = target: Cytochrome P450 3A4 (Homo sapiens) (UniProt P08684); test: qHTS Assay for Activators of Cytochrome P450 3A4 (AID 885); further: nearly all actives have a fitted effect of over 65% in size
Method in brief: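 Luminescent readout of luciferin formed from 25 uM Luciferin-PPXE (KM level) by 20 nM CYP3A4 in 200 mM KPO4, with 60 min NADPH-driven reaction at room temperature after 10 min compound exposure. Ketoconazole (57 uM) defined 100% inhibition.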

[12] = Confirmation and Secondary Assay for Modulators of Hemoglobin Beta Chain Splicing at IVS2 654 locus (AID 910);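 further: per-well total GFP intensity by laser scanning cytometry after 2-day treatment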
Method in brief: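 HeLa cells stably carrying EGFP interrupted by mutant beta-globin IVS2-654 intron (CMV-driven) were treated with compound for 2 days at 37C; corrected splicing was scored as total peak GFP intensity per well (488 nm excitation, 500-520 nm emission).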

[13] = Confirmation and Secondary Assay for Modulators of Hemoglobin Beta Chain Splicing at IVS2 705 locus (AID 930);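 further: HeLa cells stably expressing the EGFP-705 splicing reporter; GFP fluorescence per well restored by corrected splicing of the IVS2-705 intron in EGFP; series mostly up to about 46 µM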
Method in brief: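 Fluorescence gain (488 nm laser, 500-520 nm PMT) reflects restored correct splicing of a mutant IVS2-705 intron inside EGFP in stably transfected HeLa cells after 2-day compound treatment.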

[14] = target: Ubiquitin carboxyl-terminal hydrolase 1 (Homo sapiens) (UniProt O94782); test: Inhibitors of USP1/UAF1: Pilot qHTS (AID 504865);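 further: rhodamine fluorescence freed from ubiquitin-rhodamine substrate followed over time; top concentration of the series differs between compounds; nearly all actives have a fitted effect of over 35% in size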
Sequence of Ubiquitin carboxyl-terminal hydrolase 1 (Homo sapiens) (O94782 whole entry, looked up): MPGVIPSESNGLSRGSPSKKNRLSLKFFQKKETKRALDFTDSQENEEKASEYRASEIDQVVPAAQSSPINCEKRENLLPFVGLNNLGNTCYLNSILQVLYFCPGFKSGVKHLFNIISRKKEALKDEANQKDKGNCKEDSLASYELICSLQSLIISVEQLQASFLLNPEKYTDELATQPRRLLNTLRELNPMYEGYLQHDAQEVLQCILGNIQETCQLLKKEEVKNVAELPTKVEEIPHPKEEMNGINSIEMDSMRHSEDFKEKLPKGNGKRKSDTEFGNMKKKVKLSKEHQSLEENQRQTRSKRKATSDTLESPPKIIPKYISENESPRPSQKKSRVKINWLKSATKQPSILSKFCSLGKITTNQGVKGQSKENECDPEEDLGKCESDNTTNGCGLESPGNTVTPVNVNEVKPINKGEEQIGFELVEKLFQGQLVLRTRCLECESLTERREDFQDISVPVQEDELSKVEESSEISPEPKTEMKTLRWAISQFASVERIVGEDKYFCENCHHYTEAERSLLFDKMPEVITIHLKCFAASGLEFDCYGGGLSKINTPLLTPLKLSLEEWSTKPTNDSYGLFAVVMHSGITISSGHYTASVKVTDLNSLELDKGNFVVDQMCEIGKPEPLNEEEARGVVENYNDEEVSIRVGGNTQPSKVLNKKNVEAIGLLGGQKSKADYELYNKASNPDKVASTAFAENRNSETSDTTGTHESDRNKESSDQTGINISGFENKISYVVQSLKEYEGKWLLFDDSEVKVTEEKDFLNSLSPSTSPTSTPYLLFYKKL
Method in brief: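 1nM USP1/UAF1 + cpd, 15 min RT; start w/ Ub-Rho 150nM final; kinetic FL 480/540 nm, 6 reads q60 s. Buffer 50mM HEPES pH 7.8, 0.5mM EDTA, 1mM TCEP, 0.01% Tween-20, 0.1 mg/ml BSA.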

Nc1ccc2c3c(cccc13)C(=O)NC2=O
outcome [1]: inactive
outcome [2]: inactive
outcome [3]: inactive
Potency [4]: inactive
Potency [5]: inactive
Potency [6]: inactive
Potency [7]: inactive

O=C(O)C1=CC(=C(c2ccc(O)c(C(=O)O)c2)c2ccc(O)c(C(=O)O)c2)C=CC1=O
outcome [1]: inactive
outcome [2]: inactive
outcome [3]: inactive
Potency [4]: inactive
Potency [5]: inactive
Potency [6]: inactive
Potency [7]: inactive

COC(=O)c1ccc(C)cc1
activation [8]: -0.0429% (inactive)
Potency [9]: inactive
Potency [4]: inactive
Potency [5]: inactive
Potency [6]: inactive
Potency [7]: inactive

COc1ccc(CCN(C)CCc2ccc(OC)c(OC)c2)cc1OC
outcome [2]: inactive
outcome [3]: inactive
Potency [4]: inactive
Potency [5]: inactive
Potency [6]: inactive
Potency [7]: inactive

C=CC(C)(O)CCC=C(C)C (configuration not stated)
activation [8]: -2.97% (inactive) and 2.71% (inactive)
Potency [4]: inactive
Potency [5]: inactive
Potency [6]: inactive
Potency [7]: inactive

O=Nc1ccc2oc(=O)ccc2c1
outcome [1]: inactive
outcome [2]: inactive
outcome [3]: inactive
Potency [4]: inactive
Potency [5]: inactive
Potency [6]: inactive
Potency [7]: inactive

C=CC1CN2CCC1CC2C(O)c1ccnc2ccccc12 (configuration not stated)
Potency [10]: 25.1 µM (active) and inactive
Potency [11]: inactive
Potency [12]: inactive
outcome [13]: inactive
Potency [14]: inactive
Potency [4]: inactive
Potency [5]: inactive
Potency [6]: inactive
Potency [7]: inactive

C=CCSSCC=C
Potency [11]: inactive
Potency [12]: inactive
outcome [13]: inactive
Potency [14]: inactive
Potency [4]: inactive
Potency [5]: inactive
Potency [6]: inactive
Potency [7]: inactive

CN1CCc2cc(NC(=O)Nc3cccnc3)ccc21
outcome [1]: inactive
outcome [2]: inactive
outcome [3]: inactive
Potency [4]: inactive
Potency [5]: inactive
Potency [6]: inactive
Potency [7]: inactive

O=C(O)c1cc(O)c2ccccc2c1O
activation [8]: 1.64% (inactive)
Potency [9]: inactive
Potency [4]: inactive
Potency [5]: inactive
Potency [6]: inactive
Potency [7]: inactive

NC(=NCc1ccccc1)NC(=O)c1nc(Cl)c(N)nc1N
outcome [1]: inactive
outcome [2]: inactive
outcome [3]: inactive
Potency [4]: inactive
Potency [5]: inactive
Potency [6]: inactive
Potency [7]: inactive

CC(C)[C@H](NC(=O)OCc1ccccc1)C(=O)N[C@H](C=O)Cc1ccccc1
outcome [1]: inactive
outcome [2]: inactive
outcome [3]: inactive
Potency [4]: inactive
Potency [5]: inactive
Potency [6]: inactive
Potency [7]: inactive
